# Results reported in the supplement of paper PMC11006884.
# The full data set covers some 6,500 targets. This sample favours those with a hit. About 2% of all pairs of compound and target were hits. A number with no mark means an inactive call.
# Compound: COC(=O)C#Cc1ccccc1 [methyl 3-phenylpropiolate]
# Assay: log2 ratio of iodoacetamide-alkyne labeling of the cysteine site, DMSO over compound (competition); higher = stronger covalent engagement of the cysteine by the compound, active = 1 or more
# Settings: 500 µM; treatment time 1 h; system: HEK293T cell lysate
# In short: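 The log2 competition ratio per cysteine is defined as mean reporter intensity in control channels over mean reporter intensity in compound channels. Lysate from HEK293T cells (2 mg/mL) received electrophile (500 µM) or vehicle for 1 h at ambient temperature, followed by iodoacetamide alkyne for 1 h. Samples were clicked to sCIP-TMT reagents, pooled, trypsin-digested overnight at 37 °C, streptavidin-enriched, acid-eluted and run on Orbitrap Eclipse LC-MS/MS with FAIMS, with quantification in FragPipe. Three replicates with duplicate channels were used, and any cysteine quantified in only one replicate was excluded.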
# UniProt Q6KC79, sequence (Q6KC79 whole entry, looked up): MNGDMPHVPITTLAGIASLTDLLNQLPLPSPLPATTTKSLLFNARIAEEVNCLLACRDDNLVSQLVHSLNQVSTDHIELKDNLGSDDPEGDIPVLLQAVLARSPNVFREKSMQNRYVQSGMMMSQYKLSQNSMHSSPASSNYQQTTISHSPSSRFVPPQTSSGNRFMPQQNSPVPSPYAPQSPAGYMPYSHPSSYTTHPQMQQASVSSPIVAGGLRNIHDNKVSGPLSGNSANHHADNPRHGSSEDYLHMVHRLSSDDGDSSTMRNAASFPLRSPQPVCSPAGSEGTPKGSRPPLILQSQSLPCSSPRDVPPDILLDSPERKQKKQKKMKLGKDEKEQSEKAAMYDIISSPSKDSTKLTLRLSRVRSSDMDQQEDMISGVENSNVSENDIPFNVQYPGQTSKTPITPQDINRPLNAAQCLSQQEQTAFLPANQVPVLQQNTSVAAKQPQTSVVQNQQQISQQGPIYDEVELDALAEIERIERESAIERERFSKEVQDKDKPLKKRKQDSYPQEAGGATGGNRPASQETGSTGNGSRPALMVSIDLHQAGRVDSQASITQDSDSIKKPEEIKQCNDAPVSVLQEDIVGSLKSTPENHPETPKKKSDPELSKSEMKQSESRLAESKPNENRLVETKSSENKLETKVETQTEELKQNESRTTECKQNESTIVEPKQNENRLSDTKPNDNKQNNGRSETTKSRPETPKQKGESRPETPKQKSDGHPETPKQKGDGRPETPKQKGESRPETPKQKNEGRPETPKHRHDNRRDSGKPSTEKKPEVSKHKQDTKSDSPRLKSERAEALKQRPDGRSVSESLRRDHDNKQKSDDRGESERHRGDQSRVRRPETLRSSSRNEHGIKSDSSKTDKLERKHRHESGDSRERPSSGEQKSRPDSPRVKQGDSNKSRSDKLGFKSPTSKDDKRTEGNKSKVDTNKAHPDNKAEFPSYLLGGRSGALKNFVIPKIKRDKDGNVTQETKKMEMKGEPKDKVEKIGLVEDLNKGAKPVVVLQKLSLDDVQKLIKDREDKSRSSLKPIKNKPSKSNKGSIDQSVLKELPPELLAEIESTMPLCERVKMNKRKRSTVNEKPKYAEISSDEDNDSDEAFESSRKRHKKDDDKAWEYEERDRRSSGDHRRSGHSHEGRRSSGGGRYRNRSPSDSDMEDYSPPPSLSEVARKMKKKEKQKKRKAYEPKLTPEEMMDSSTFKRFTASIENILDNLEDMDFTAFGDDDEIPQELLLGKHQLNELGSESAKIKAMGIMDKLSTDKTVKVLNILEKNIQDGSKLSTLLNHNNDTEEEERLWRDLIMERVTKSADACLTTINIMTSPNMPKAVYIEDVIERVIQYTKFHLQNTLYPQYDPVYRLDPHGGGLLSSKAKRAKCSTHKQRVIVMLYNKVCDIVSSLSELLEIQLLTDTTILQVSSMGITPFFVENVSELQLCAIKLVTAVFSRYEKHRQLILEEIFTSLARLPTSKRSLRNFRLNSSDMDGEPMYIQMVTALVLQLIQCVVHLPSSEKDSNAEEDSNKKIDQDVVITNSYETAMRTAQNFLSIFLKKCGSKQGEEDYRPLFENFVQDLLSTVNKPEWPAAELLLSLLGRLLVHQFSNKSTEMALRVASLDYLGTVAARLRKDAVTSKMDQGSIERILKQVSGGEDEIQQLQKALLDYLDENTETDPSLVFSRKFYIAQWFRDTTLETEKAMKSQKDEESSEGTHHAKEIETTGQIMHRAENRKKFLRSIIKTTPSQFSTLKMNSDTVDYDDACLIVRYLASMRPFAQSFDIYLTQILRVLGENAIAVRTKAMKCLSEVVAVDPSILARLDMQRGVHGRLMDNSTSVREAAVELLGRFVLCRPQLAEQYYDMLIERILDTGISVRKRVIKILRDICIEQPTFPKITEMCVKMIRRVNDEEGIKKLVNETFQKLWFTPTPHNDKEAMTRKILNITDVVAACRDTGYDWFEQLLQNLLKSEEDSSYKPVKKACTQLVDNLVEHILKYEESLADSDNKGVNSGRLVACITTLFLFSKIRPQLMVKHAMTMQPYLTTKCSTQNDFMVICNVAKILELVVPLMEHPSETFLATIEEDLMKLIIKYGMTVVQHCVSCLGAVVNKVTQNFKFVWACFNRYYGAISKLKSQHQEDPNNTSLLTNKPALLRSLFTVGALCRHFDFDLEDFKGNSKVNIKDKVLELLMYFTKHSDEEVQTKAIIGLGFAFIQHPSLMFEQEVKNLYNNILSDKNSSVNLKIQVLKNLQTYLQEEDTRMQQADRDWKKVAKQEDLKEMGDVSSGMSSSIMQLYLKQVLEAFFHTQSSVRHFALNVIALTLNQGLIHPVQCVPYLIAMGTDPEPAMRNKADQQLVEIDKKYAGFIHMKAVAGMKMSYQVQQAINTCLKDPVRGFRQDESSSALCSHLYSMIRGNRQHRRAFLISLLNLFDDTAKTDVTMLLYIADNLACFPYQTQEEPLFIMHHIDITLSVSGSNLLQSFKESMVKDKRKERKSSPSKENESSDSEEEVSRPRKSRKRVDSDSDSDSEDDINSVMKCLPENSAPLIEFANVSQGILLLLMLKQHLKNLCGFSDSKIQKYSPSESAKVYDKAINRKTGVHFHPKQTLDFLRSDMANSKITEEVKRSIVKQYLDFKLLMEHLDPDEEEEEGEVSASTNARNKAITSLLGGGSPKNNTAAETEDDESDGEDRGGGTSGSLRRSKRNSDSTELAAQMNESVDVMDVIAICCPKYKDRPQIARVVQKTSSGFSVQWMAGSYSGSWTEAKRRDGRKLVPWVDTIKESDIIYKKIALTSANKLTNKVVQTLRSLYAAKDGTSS
# UniProt Q8N5K1, sequence (Q8N5K1 whole entry): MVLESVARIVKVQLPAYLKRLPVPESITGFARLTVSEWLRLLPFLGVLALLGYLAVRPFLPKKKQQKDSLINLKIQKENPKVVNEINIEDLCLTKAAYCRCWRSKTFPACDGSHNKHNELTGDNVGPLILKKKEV
# UniProt Q86VP6, sequence (Q86VP6 whole entry, looked up): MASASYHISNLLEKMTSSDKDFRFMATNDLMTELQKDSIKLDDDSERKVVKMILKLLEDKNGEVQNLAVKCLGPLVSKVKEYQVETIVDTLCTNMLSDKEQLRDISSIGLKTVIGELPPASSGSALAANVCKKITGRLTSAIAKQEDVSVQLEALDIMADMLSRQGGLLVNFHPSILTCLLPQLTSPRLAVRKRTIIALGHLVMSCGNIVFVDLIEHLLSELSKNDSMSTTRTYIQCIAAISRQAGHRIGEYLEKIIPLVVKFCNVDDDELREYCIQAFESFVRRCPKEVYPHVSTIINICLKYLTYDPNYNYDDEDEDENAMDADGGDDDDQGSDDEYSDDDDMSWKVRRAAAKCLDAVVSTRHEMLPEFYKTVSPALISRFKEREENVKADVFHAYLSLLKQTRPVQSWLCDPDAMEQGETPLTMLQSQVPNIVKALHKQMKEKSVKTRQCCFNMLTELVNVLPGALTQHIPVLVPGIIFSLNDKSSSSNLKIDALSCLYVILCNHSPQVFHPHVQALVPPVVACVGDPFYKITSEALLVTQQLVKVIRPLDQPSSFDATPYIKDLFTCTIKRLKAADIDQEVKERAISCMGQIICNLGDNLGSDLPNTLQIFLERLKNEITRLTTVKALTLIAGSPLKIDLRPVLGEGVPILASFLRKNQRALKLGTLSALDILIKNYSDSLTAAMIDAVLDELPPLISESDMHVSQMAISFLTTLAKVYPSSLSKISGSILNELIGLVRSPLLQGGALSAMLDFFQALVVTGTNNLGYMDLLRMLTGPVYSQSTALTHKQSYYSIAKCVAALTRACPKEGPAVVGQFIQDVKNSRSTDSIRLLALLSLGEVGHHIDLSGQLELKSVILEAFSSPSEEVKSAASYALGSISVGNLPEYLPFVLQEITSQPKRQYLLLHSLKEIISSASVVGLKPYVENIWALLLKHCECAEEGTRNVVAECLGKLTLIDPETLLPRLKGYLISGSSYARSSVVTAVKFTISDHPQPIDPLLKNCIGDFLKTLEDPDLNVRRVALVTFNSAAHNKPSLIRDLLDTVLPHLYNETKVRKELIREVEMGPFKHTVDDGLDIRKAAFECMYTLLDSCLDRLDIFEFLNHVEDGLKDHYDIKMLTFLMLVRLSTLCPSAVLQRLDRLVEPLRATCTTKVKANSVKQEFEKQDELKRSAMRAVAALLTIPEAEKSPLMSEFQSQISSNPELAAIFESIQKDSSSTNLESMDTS
# UniProt Q6UB35, sequence (Q6UB35 whole entry, looked up): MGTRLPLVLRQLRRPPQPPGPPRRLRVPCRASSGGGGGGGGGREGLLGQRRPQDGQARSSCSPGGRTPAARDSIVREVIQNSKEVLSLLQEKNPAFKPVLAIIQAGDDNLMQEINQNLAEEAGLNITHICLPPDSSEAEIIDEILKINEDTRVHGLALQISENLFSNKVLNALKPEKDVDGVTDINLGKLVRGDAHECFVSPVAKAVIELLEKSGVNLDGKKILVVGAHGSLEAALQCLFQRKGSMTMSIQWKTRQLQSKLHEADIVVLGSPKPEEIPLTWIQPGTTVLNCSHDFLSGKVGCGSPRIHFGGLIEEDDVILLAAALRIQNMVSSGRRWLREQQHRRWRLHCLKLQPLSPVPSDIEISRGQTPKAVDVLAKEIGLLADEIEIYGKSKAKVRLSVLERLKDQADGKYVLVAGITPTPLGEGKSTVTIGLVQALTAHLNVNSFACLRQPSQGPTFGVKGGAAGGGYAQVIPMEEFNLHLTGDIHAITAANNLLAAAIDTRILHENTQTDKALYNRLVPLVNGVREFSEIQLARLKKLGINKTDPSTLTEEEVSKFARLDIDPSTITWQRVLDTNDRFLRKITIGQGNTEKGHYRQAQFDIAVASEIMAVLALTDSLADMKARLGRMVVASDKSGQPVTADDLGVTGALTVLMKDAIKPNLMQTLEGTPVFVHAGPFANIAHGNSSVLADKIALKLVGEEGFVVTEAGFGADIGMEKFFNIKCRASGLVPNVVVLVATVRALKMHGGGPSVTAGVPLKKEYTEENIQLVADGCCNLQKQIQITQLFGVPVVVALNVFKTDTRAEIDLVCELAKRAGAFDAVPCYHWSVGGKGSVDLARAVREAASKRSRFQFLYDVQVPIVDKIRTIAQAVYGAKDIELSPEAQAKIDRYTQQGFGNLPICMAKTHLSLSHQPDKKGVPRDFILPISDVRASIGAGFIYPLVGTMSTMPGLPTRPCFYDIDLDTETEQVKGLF
row,Target,log2 ratio of iodoacetamide-alkyne labeling
1,DHX29 C1025 (UniProt Q7Z478),0.0649
2,NEK9 C11 (UniProt Q8TD19),1.21 (active)
3,AKAP1 C102 (UniProt Q92667),0.334
4,UniProt Q92616_C36,0.339
5,MACROD1 C199 (UniProt Q9BQ69),-0.0967
6,AKAP1 C389 (UniProt Q92667),1.15 (active)
7,CISD2 C92 (UniProt Q8N5K1),0.0262
8,CAND1 C413 (UniProt Q86VP6),0.304
9,UniProt Q8WZA9_C504,0.0403
10,DIS3L2 C312 (UniProt Q8IYB7),0.226
11,HSDL2 C11 (UniProt Q6YN16),0.0294
12,UniProt Q7Z2T5_C239,1.28 (active)
13,NIPBL C1795 (UniProt Q6KC79),-0.189
14,EXOC6 C28 (UniProt Q8TAG9),0.489
15,CCT7 C158 (UniProt Q99832),0.152
16,NKAP C349 (UniProt Q8N5F7),0.496
17,MAP1S C841 (UniProt Q66K74),0.464

row,Target,log2 ratio of iodoacetamide-alkyne labeling
1,TMEM209 C301 (UniProt Q96SK2),0.858
2,BEND3 C95 (UniProt Q5T5X7),1.11 (active)
3,UniProt Q7LBC6_C1212,0.571
4,LARP1 C502 (UniProt Q6PKG0),0.269
5,SECISBP2L C544 (UniProt Q93073),0.341
6,PNKP C516 (UniProt Q96T60),0.166
7,MTHFD1L C291 (UniProt Q6UB35),0.126
8,UniProt Q7LBC6_C1451,0.513
9,UniProt Q96HE7_C241,0.0793
10,SPAG5 C1035 (UniProt Q96R06),0.251
11,GATAD2B C423 (UniProt Q8WXI9),0.12
12,NOC3L C683 (UniProt Q8WTT2),0.191
13,ACD C406 (UniProt Q96AP0),0.713
14,AHCYL2 C353 (UniProt Q96HN2),1.13 (active)
15,ANKRD11 C1845 (UniProt Q6UB99),1.24 (active)
16,DNAJB14 C77 (UniProt Q8TBM8),1.08 (active)
17,SEC14L1 C258 (UniProt Q92503),0.208
